# From the supplement of paper PMC10849652
# The full data set covers some 7,900 targets. This sample favours those with a hit. About 0.6% of all pairs of compound and target were hits. Values without a mark were called inactive.
# Legend:
# Assay in all cases: log2 fold change, soluble protein after heating vs DMSO (PISA); higher = thermal stabilisation; K562 cells, 10 uM, 30 min; active = over 0.2 and 3.5 SD of the protein, either way, in both replicates (recomputed)
# bafetinib = compound: Cc1ccc(NC(=O)c2ccc(CN3CC[C@H](N(C)C)C3)c(C(F)(F)F)c2)cc1Nc1nccc(-c2cncnc2)n1 [bafetinib]
# Procedure, shortened: (§1)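 Aliquots of K562 cells (2×10^6 cells/mL) treated with 10 μM compound for 30 min were heated for 3 min over 48°C-58°C. After pooling and extraction in PBS with 0.5% NP-40 at 4°C, soluble protein from a 21,000xg, 90 min spin was quantified by TMTpro 16plex LC-MS/MS with channel sums equalised. Thermal stability is expressed against control samples, from duplicates, as a log2 fold change.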
# [1] = compound: Cc1cccc(CC(=O)N2CCc3c2ccc(-c2cn(C)c4ncnc(N)c24)c3F)n1
# Procedure, shortened: as §1
# nilotinib = compound: Cc1cn(-c2cc(NC(=O)c3ccc(C)c(Nc4nccc(-c5cccnc5)n4)c3)cc(C(F)(F)F)c2)cn1 [nilotinib]
# Procedure, shortened: as §1
# [2] = compound: Cc1nc(Nc2n[nH]c3c2CN(C(=O)N[C@H](CN(C)C)c2ccccc2)C3(C)C)c2sccc2n1
# Procedure, shortened: as §1
# dasatinib = compound: Cc1nc(Nc2ncc(C(=O)Nc3c(C)cccc3Cl)s2)cc(N2CCN(CCO)CC2)n1 [dasatinib]
# Procedure, shortened: as §1
# [3] = compound: Cc1ncc(-c2ccnc(Nc3ccc(S(C)(=O)=O)cc3)n2)n1C(C)C
# Procedure, shortened: as §1
# [4] = compound: Cn1cc(-c2ccc3c(c2)CCN3C(=O)Cc2cccc(C(F)(F)F)c2)c2c(N)ncnc21
# Procedure, shortened: as §1
# [5] = compound: Cn1cc(-c2ccc3nnc(C(F)(F)c4ccc5ncccc5c4)n3n2)cn1
# Procedure, shortened: as §1
# tipifarnib = compound: Cn1cncc1[C@@](N)(c1ccc(Cl)cc1)c1ccc2c(c1)c(-c1cccc(Cl)c1)cc(=O)n2C [tipifarnib]
# Procedure, shortened: as §1
# mubritinib = compound: FC(F)(F)c1ccc(/C=C/c2nc(COc3ccc(CCCCn4ccnn4)cc3)co2)cc1 [mubritinib]
# Procedure, shortened: as §1
# [6] = compound: NC(=O)Nc1cc(-c2cccc(F)c2)sc1C(=O)N[C@H]1CCCNC1
# Procedure, shortened: as §1
# [7] = compound: NC(=O)c1cnc(N[C@@H]2CCCC[C@@H]2N)nc1Nc1cccc(-n2nccn2)c1
# Procedure, shortened: as §1
# [8] = compound: NC1(c2ccc(-c3nc4ccn5c(=O)[nH]nc5c4cc3-c3ccccc3)cc2)CCC1
# Procedure, shortened: as §1
# [9] = compound: NCC(=O)Nc1ccc(-n2nc(C(F)(F)F)cc2-c2ccc3c(ccc4ccccc43)c2)cc1
# Procedure, shortened: as §1
# entinostat = compound: Nc1ccccc1NC(=O)c1ccc(CNC(=O)OCc2cccnc2)cc1 [entinostat]
# Procedure, shortened: as §1
# vorinostat = compound: O=C(CCCCCCC(=O)Nc1ccccc1)NO [vorinostat]
# Procedure, shortened: as §1
# citarinostat = compound: O=C(CCCCCCNC(=O)c1cnc(N(c2ccccc2)c2ccccc2Cl)nc1)NO [citarinostat]
# Procedure, shortened: as §1
# silmitasertib = compound: O=C(O)c1ccc2c(c1)nc(Nc1cccc(Cl)c1)c1ccncc12 [silmitasertib]
# Procedure, shortened: as §1
# [10] = compound: O=C1NC(=O)C(c2cnc3ccccn23)=C1c1cn2c3c(cc(F)cc13)CN(C(=O)N1CCCCC1)CC2
# Procedure, shortened: as §1
# [11] = compound: c1cc(OCCN2CCCCC2)cc(-c2n[nH]c3ccc(-c4nnc[nH]4)cc23)c1
# Procedure, shortened: as §1
# UniProt Q9Y5K3, sequence (Q9Y5K3 whole entry, looked up): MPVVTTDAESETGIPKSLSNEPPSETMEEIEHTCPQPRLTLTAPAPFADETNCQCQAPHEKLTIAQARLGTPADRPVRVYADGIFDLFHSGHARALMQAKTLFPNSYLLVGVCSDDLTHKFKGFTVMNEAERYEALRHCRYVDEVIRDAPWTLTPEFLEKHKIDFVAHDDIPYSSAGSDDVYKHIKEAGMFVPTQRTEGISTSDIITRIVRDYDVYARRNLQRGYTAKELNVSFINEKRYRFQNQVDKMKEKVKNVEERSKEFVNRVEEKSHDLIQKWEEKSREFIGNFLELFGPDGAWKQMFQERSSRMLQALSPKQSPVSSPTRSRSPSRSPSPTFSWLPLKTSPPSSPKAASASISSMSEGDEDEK
# UniProt P62136, sequence (P62136 whole entry, looked up): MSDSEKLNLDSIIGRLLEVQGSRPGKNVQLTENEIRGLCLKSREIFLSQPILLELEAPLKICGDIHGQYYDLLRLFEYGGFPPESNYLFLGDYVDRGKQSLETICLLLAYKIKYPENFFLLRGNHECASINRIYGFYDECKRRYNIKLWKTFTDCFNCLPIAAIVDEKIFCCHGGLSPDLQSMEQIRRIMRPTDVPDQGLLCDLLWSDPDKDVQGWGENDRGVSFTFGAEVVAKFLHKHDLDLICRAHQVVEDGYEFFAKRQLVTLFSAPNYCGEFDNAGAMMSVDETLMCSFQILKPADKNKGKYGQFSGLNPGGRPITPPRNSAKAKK
# UniProt Q86TP1, sequence (Q86TP1 whole entry, looked up): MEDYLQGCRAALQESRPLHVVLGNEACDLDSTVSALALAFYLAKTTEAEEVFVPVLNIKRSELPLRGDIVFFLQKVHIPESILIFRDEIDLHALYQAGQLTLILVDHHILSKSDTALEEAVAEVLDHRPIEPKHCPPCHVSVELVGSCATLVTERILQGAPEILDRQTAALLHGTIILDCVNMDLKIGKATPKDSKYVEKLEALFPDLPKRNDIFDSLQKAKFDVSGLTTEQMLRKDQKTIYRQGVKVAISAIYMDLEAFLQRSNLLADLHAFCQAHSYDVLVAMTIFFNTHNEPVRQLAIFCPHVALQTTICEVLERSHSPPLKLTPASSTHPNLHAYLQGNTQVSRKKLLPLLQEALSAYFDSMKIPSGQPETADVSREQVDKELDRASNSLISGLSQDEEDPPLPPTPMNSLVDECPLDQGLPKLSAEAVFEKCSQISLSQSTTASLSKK
# UniProt P48556, sequence (P48556 whole entry, looked up): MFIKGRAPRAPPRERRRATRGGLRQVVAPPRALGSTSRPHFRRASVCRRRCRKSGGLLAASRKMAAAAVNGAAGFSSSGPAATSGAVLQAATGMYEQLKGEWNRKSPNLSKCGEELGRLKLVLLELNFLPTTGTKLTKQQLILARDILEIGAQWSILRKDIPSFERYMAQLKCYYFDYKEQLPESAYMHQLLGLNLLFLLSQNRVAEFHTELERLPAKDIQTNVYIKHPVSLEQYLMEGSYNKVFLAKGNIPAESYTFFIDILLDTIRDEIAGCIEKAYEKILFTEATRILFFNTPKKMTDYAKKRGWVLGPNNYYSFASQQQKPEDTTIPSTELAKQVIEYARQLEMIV
# UniProt Q9Y3C6, sequence (Q9Y3C6 whole entry, looked up): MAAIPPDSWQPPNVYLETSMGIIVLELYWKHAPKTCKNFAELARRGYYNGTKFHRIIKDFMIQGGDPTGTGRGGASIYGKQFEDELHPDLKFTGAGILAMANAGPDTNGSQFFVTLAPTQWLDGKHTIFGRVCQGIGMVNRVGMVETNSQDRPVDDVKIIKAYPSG
# UniProt P46019, sequence (P46019 whole entry, looked up): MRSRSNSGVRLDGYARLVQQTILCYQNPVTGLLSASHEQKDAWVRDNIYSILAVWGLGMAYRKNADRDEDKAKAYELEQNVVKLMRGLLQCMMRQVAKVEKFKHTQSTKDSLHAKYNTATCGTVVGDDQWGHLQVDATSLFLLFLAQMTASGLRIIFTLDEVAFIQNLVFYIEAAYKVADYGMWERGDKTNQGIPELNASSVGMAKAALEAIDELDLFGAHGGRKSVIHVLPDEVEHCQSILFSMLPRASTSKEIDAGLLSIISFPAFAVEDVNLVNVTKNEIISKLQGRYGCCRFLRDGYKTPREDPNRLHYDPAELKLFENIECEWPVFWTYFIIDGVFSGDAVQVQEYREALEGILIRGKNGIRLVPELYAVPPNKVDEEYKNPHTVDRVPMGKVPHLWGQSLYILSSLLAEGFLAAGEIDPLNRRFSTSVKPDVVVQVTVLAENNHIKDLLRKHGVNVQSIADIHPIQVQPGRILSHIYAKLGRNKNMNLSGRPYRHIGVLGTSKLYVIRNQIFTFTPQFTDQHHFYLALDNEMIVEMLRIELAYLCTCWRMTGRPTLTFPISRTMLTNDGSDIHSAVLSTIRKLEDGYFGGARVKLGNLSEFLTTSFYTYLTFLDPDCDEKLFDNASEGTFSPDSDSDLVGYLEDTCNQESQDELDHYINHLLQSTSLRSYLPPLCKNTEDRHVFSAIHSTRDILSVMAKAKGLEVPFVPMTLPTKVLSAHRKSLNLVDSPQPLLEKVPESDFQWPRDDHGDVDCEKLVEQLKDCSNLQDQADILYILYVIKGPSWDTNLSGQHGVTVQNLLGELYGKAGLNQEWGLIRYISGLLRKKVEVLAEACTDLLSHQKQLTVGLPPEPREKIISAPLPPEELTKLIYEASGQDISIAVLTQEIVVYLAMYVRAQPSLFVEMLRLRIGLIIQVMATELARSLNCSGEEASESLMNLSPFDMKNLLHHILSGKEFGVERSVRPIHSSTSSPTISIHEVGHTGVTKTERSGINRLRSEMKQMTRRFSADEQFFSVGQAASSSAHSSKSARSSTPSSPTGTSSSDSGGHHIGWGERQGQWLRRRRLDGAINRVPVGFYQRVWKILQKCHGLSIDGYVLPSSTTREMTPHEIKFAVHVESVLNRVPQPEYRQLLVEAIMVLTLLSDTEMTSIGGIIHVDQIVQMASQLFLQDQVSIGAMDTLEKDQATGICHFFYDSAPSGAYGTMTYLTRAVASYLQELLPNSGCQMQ
# UniProt Q29RF7, sequence (Q29RF7 whole entry, looked up): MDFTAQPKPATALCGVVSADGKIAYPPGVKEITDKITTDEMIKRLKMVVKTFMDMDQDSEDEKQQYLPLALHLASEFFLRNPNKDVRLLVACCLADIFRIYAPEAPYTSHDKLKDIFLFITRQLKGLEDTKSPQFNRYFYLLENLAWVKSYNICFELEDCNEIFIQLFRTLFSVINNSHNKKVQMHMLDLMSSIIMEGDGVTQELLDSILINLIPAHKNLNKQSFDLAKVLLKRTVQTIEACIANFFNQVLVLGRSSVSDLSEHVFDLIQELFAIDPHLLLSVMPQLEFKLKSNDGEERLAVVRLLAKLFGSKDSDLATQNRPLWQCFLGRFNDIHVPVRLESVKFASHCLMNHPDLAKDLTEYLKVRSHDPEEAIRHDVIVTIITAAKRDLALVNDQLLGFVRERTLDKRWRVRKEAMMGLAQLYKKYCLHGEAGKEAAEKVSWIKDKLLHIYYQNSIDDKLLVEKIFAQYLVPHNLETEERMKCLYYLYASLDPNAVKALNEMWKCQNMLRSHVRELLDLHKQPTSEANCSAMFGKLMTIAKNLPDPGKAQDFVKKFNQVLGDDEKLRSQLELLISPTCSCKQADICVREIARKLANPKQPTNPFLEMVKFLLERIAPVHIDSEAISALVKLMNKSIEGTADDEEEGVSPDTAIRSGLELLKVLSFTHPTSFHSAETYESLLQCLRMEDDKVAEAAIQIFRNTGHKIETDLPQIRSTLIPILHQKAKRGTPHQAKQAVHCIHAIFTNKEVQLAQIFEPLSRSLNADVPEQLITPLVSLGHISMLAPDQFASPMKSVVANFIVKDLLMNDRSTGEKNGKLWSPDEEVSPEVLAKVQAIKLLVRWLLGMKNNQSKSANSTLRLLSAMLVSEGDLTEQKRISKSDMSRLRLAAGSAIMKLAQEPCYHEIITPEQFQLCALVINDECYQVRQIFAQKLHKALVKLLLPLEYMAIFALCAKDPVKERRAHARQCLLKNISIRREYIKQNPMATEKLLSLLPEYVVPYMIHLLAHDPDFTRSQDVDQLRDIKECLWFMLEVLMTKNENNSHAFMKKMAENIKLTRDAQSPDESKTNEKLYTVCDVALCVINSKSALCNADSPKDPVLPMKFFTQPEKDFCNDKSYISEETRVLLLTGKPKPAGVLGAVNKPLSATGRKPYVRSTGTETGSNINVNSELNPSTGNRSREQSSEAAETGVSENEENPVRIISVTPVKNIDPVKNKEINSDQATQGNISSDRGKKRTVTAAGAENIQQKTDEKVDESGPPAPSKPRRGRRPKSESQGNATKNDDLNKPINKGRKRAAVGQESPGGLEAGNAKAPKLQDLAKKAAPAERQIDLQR
# UniProt P54619, sequence (P54619 whole entry, looked up): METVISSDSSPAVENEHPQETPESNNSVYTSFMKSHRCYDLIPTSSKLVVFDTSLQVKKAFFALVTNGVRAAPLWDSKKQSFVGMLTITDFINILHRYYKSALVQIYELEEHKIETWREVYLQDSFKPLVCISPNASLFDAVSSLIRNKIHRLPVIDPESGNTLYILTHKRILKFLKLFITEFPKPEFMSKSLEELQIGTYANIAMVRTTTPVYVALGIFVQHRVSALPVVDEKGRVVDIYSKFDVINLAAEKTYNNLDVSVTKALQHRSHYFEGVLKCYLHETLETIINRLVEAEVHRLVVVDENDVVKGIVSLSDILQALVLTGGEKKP
# UniProt Q8NBL1, sequence (Q8NBL1 whole entry, looked up): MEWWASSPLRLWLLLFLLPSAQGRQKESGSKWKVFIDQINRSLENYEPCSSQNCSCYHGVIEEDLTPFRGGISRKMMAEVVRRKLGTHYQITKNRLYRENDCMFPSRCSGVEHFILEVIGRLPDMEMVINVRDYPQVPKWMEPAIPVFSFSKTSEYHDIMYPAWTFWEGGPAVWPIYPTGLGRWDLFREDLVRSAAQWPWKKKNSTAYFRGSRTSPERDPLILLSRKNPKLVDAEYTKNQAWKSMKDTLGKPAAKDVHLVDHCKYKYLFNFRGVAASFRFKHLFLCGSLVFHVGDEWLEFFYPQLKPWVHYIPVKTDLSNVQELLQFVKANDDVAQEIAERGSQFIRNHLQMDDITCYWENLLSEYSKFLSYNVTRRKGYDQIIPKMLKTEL
Target,log2 fold change (bafetinib),log2 fold change [1],log2 fold change (nilotinib),log2 fold change [2],log2 fold change (dasatinib),log2 fold change [3],log2 fold change [4],log2 fold change [5],log2 fold change (tipifarnib),log2 fold change (mubritinib),log2 fold change [6],log2 fold change [7],log2 fold change [8],log2 fold change [9],log2 fold change (entinostat),log2 fold change (vorinostat),log2 fold change (citarinostat),log2 fold change (silmitasertib),log2 fold change [10],log2 fold change [11]
POGLUT1 (UniProt Q8NBL1),0.009,0.122,-0.001,0.03,0.024,-0.049,-0.022,-0.073,0.048,-0.046,-0.043,-0.057,-0.008,-0.102,-0.01,0.112,-0.058,0,0.019,-0.05
PPIL1 (UniProt Q9Y3C6),0.024,-0.002,-0.029,0.046,-0.042,0.073,-0.063,-0.022,-0.088,0.01,-0.054,0.059,0.008,-0.074,-0.001,-0.013,0.015,0.075,0.001,-0.051
PGM3 isoform 4 (UniProt O95394),0.056,0.153,-0.022,0.021,-0.145,-0.003,0.106,0.02,-0.079,0.293 (active),-0.039,-0.118,-0.147,-0.063,0.015,0.061,0.046,-0.012,-0.008,-0.024
PRKAG1 isoform 3 (UniProt P54619),-0.098,0.001,-0.079,-0.189,-0.056,-0.01,0.001,0.022,0.007,-0.052,-0.105,-0.033,-0.069,-0.045,0.017,0.071,0.04,0.016,-0.042,-0.091
PELP1 (UniProt Q8IZL8),0.005,-0.115,-0.007,0.007,0.004,-0.047,0.064,-0.034,0.063,-0.009,0.071,-0.068,-0.046,0.071,-0.022,-0.003,0.038,0.078,-0.084,-0.027
PSME4 (UniProt Q14997),0.069,0.141,-0.057,0.016,-0.084,-0.098,0.015,-0.006,-0.036,0.052,0.047,-0.054,-0.204,-0.03,0.011,0.127,0.047,-0.007,0.02,-0.092
PEX16 isoform 2 (UniProt Q9Y5Y5),-0.202,0.016,-0.067,0.006,0.004,-0.006,0.079,0.079,-0.067,0.174,0.061,-0.052,-0.171,-0.031,0.022,0.115,0.081,-0.025,0.033,-0.051
PHKA2 (UniProt P46019),-0.107,-0.037,-0.239,0.119,-0.07,-0.157,0.033,-0.051,-0.055,0.082,0.013,-0.112,-0.157,0.005,0.13,0.04,-0.046,0.001,-0.013,0.065
PCYT1B (UniProt Q9Y5K3),-0.193,-0.068,-1.28 (active),-0.105,-0.142,-0.089,-0.024,-0.037,-0.053,0.168,-0.019,-0.007,-0.218,-0.03,0.043,-0.038,0.084,0.077,-0.231,-0.025
PSMD8 (UniProt P48556),0.089,-0.013,0.039,0.054,0.029,-0.031,-0.07,0.009,0.117,-0.032,-0.035,0.042,-0.07,0.009,-0.009,0.016,-0.015,0.007,0.019,-0.101
PRMT8 (UniProt Q9NR22),0.002,0.032,-0.036,0.048,-0.064,0.02,0.064,-0.066,-0.136,0.035,0.403 (active),-0.149,-0.118,-0.054,0.21,0.029,-0.031,-0.039,-0.057,-0.006
PDS5A (UniProt Q29RF7),-0.055,0.008,-0.397,-0.164,-0.3,0.001,0.08,0.123,-0.231,0.157,-0.076,-0.024,-0.061,0.018,0.306,0.062,0.068,0.017,-0.103,-0.075
PFAS (UniProt O15067),0.033,0.311,-0.359 (active),-0.113,-0.003,0.059,0.341 (active),0.06,0.018,0.52 (active),0.06,-0.075,-0.012,-0.054,0.134,0.042,0.049,-0.119,-0.052,0.142
PRUNE1 (UniProt Q86TP1),-0.037,0.045,-0.051,-0.054,-0.178,0.082,-0.045,-0.045,-0.122,-0.056,-0.004,-0.012,-0.179,0.052,0.041,0.04,0.006,0.138,-0.107,0.018
POP1 (UniProt Q99575),0.019,0.002,0.074,-0.018,0.039,-0.037,0.042,0.007,-0.036,-0.006,0.072,0.025,0.03,0.045,-0.019,-0.013,-0.003,-0.011,0.038,-0.128
PPP1CA (UniProt P62136),-0.053,-0.001,-0.002,-0.006,0.008,-0.011,0.018,0.065,0.023,0.065,-0.036,-0.051,-0.019,-0.02,-0.012,-0.023,0.034,0,0.007,-0.045
